Experimental data as given in PubChem BioAssay.
Inconclusive results are not listed. Activity calls are given as the source filed them.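 How the source made its calls, unless noted: active means normalized viability below 100% at a tested concentration; inactive means the rest.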

Columns and labels:
[1] = viability loss in pontine glioma line – cell-based, SU-DIPG-XVII, MIPE5.0, CellTiter-Glo, qHTS, dose response (AID 1347060; cut-off not given, nearly all actives have AC50 up to about 26 µM;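 further: cells exposed to compound for 48 hours before viability readout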); conditions: CellTiter-Glo ATP luminescence
[2] = viability loss in pontine glioma line – cell-based, SU-DIPG-XIII, MIPE4.0, CellTiter-Glo, qHTS, dose response (AID 1347061; cut-off not given, nearly all actives have AC50 up to about 37 µM;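 further: cells exposed to compound for 48 hours before readout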); conditions: CellTiter-Glo ATP luminescence
[3] = viability loss in pontine glioma line – cell-based, JHH-DIPG-1, MIPE4.0, CellTiter-Glo, qHTS, dose response (AID 1347062; cut-off not given, nearly all actives have AC50 up to about 27 µM;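 further: cells exposed to compound for two days before readout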); conditions: JHH-DIPG-1 viability, CellTiter-Glo ATP luminescence
[4] = viability loss in pontine glioma line – cell-based, SU-DIPG-IV, MIPE4.0, CellTiter-Glo, qHTS, dose response (AID 1347063; cut-off not given, nearly all actives have AC50 up to about 30 µM;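 further: compound exposure lasted 48 hours before the viability readout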); conditions: CellTiter-Glo ATP luminescence
[5] = viability loss in pontine glioma line – cell-based, SU-DIPG-XIII, MIPE5.0, CellTiter-Glo, qHTS, dose response (AID 1347064; cut-off not given, nearly all actives have AC50 up to about 23 µM;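 further: cells exposed to compound for 48 hours before the viability read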); conditions: CellTiter-Glo ATP luminescence
[6] = viability loss in pontine glioma line – cell-based, SU-DIPG-XXV, MIPE5.0, CellTiter-Glo, qHTS, dose response (AID 1347065; cut-off not given, nearly all actives have AC50 up to about 26 µM;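 further: cells exposed to compound for 48 hours before ATP readout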); conditions: CellTiter-Glo ATP luminescence
[7] = growth inhibition of DIPG cells – cell-based, MIPE4.0 library, CellTiter-Glo luminescence, qHTS (AID 1347066; cut-off not given, nearly all actives have AC50 up to about 30 µM;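 further: cells exposed to compound for 48 hours before readout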); conditions: SU-DIPG-VI viability, CellTiter-Glo ATP luminescence
[8] = JHH-DIPG-1 glioma cell viability, MIPE5.0 library, CellTiter-Glo luminescence, qHTS (AID 1347067; cut-off not given, nearly all actives have AC50 up to about 26 µM;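 further: cells exposed to compound for 48 hours before readout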); conditions: JHH-DIPG-1 glioma viability, CellTiter-Glo ATP luminescence
[9] = growth inhibition of DIPG cells – cell-based, MIPE5.0 library, qHTS (AID 1347068; cut-off not given, nearly all actives have IC50 up to about 30 µM;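 further: cells exposed to compound for 48 hours before viability readout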); conditions: SU-DIPG-XXV viability
[10] = viability loss with induced miR-34 in A549 – imaging, A549 dox-inducible miR-34, nuclei and caspase counts, primary screen (AID 1347080;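 active means compounds whose cell count with miR-34 switched on is under 0.7 times the count with it off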); conditions: A549 miR-34 inducible, Hoechst nuclei count, 48 h
[11] = MELAS cybrid and Rieske KO viability enhancers – cell-based, MELAS cybrids, Rieske KO mouse fibroblasts, CellTiter-Glo, primary screen (AID 1508586;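 active means mean z-score across replicates of 1.96 or higher in either the MELAS or the Rieske mutant cell line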;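 further: z relative to plate mean and SD of compound and empty wells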); conditions: low glucose
[12] = drug combination growth inhibition, ovarian cancer – cell-based, oncology-focused library, rucaparib conditional, profiling panel (AID 1508598); conditions: patient-derived ovarian cancer cells, CellTiter-Glo viability, 144 h, stronger effect = lower value
[13] = compounds altering HSF1 focus formation in cells – imaging, Selleck Cancer Library (AID 1347162; in the data active means plate-normalised HSF1 focus index below about 0.46); conditions: human cells, HSF1 nuclear foci imaging, at 10 µM; SSMD: measured here: HSF1 foci SSMD mean; cell count: measured here: cell number; plate-normalised HSF1 focus index: stronger effect = lower value
[14] = stronger effect = lower value, cell number ratio, induced over uninduced
[15] = measured here: relative caspase fold change +Dox/-Dox
[16] = measured here: total cells with miR-34 induction, stronger effect = lower value
[17] = measured here: total cells without miR-34 induction
[18] = MELAS cybrid survival, CellTiter-Glo 48 h, stronger effect = higher value
[19] = Rieske KO mouse fibroblast survival, CellTiter-Glo 72 h
[20] = at 0.000305 µM, OCI-C5x cells, with rucaparib 10 µM, 100% = cells with rucaparib alone
[21] = at 0.000305 µM, OCI-C5x cells, without rucaparib
[22] = at 0.000305 µM, OCI-P5x cells, with rucaparib 20 µM, 100% = cells with rucaparib alone
[23] = at 0.000305 µM, OCI-P5x cells, without rucaparib
[24] = at 0.00122 µM, OCI-C5x cells, with rucaparib 10 µM, 100% = cells with rucaparib alone
[25] = at 0.00122 µM, OCI-C5x cells, without rucaparib
[26] = at 0.00122 µM, OCI-P5x cells, with rucaparib 20 µM, 100% = cells with rucaparib alone
[27] = at 0.00122 µM, OCI-P5x cells, without rucaparib
[28] = at 0.00488 µM, OCI-C5x cells, with rucaparib 10 µM, 100% = cells with rucaparib alone
[29] = at 0.00488 µM, OCI-C5x cells, without rucaparib
[30] = at 0.00488 µM, OCI-P5x cells, with rucaparib 20 µM, 100% = cells with rucaparib alone
[31] = at 0.00488 µM, OCI-P5x cells, without rucaparib

COCCn1c2c([n+](Cc3cnccn3)c1C)C(=O)c1ccccc1C2=O
-2.86: z-score [11, 19]
551: cell count [10, 17]
0.996: fold change [10, 15]
active: AC50 [1] 9.34 nM | AC50 [2] 66.2 nM | AC50 [3] 46.9 nM | AC50 [4] 14.8 nM | AC50 [5] 1.66 nM | AC50 [6] 26.3 nM | AC50 [7] 23.5 nM | AC50 [8] 105 nM | IC50 [9] 29.5 nM | viability [12, 20] 92.6% | viability [12, 21] 88.5% | viability [12, 24] 88.5% | viability [12, 25] 93.8% | viability [12, 27] 99.4% | viability [12, 28] 90.5% | viability [12, 29] 91.8% | viability [12, 31] 49.6% | viability ([12]; at 0.0195 µM, OCI-C5x cells, with rucaparib 10 µM, 100% = cells with rucaparib alone) 83% | viability ([12]; at 0.0195 µM, OCI-C5x cells, without rucaparib) 14.6% | viability ([12]; at 0.0195 µM, OCI-P5x cells, with rucaparib 20 µM, 100% = cells with rucaparib alone) 61.5% | viability ([12]; at 0.0195 µM, OCI-P5x cells, without rucaparib) 8.64% | viability ([12]; at 0.0781 µM, OCI-C5x cells, with rucaparib 10 µM, 100% = cells with rucaparib alone) 11% | viability ([12]; at 0.0781 µM, OCI-C5x cells, without rucaparib) 3.7% | viability ([12]; at 0.0781 µM, OCI-P5x cells, with rucaparib 20 µM, 100% = cells with rucaparib alone) 18.6% | viability ([12]; at 0.0781 µM, OCI-P5x cells, without rucaparib) 1.55% | viability ([12]; at 0.313 µM, OCI-C5x cells, with rucaparib 10 µM, 100% = cells with rucaparib alone) 3.83% | viability ([12]; at 0.313 µM, OCI-C5x cells, without rucaparib) 2.36% | viability ([12]; at 0.313 µM, OCI-P5x cells, with rucaparib 20 µM, 100% = cells with rucaparib alone) 1.82% | viability ([12]; at 0.313 µM, OCI-P5x cells, without rucaparib) 0.757% | viability ([12]; at 1.25 µM, OCI-C5x cells, with rucaparib 10 µM, 100% = cells with rucaparib alone) 2.25% | viability ([12]; at 1.25 µM, OCI-C5x cells, without rucaparib) 1.76% | viability ([12]; at 1.25 µM, OCI-P5x cells, with rucaparib 20 µM, 100% = cells with rucaparib alone) 1.09% | viability ([12]; at 1.25 µM, OCI-P5x cells, without rucaparib) 0.567% | viability ([12]; at 5 µM, OCI-C5x cells, with rucaparib 10 µM, 100% = cells with rucaparib alone) 0.969% | viability ([12]; at 5 µM, OCI-C5x cells, without rucaparib) 1.42% | viability ([12]; at 5 µM, OCI-P5x cells, with rucaparib 20 µM, 100% = cells with rucaparib alone) 0.522% | viability ([12]; at 5 µM, OCI-P5x cells, without rucaparib) 0.371%
inactive: fold change [10, 14] 1.7 | z-score [11, 18] -0.74 | viability [12, 22] 116% | viability [12, 23] 108% | viability [12, 26] 128% | viability [12, 30] 114%
936: cell count [10, 16]

CC1(C)CC(=O)c2c(C(F)(F)F)nn(-c3ccc(C(N)=O)c(NC4CCC(O)CC4)c3)c2C1 (configuration not stated)
3040: cell count [10, 16]
0.783: fold change [10, 15]
-1.99: z-score [11, 19]
active: AC50 [1] 118 nM | AC50 [2] 469 nM | AC50 [3] 166 nM | AC50 [4] 132 nM | AC50 [5] 148 nM | AC50 [6] 105 nM | AC50 [7] 148 nM | AC50 [8] 118 nM | IC50 [9] 186 nM | z-score [11, 18] 2.87
inactive: fold change [10, 14] 0.978
3110: cell count [10, 17]

O=c1cc(N2CCOCC2)oc2c(-c3cccc4c3sc3ccccc34)cccc12
inactive: outcome [2] | fold change [10, 14] 0.901 | plate-normalised HSF1 focus index [13] 0.984 | z-score [11, 18] -0.264 | viability [12, 21] 106% | viability [12, 22] 104% | viability [12, 24] 100% | viability [12, 25] 104% | viability [12, 26] 103% | viability [12, 27] 102% | viability [12, 28] 101% | viability [12, 29] 103% | viability [12, 30] 107%
6670: cell count [10, 17]
1.08: z-score [11, 19]
active: AC50 [1] 13200 nM | AC50 [3] 23500 nM | AC50 [4] 14800 nM | AC50 [5] 16600 nM | AC50 [6] 14800 nM | AC50 [7] 18700 nM | AC50 [8] 16600 nM | IC50 [9] 29500 nM | viability [12, 20] 98.4% | viability [12, 23] 99.9% | viability [12, 31] 99%
6010: cell count [10, 16]
0.761: fold change [10, 15]
-0.228: SSMD [13]
7060: cell count [13]
